Out of some 64,000 compounds screened, about 1,900 (3%) were called active. The full list was thinned out, with actives kept by preference. Unmarked numbers belong to inactive results.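 Rule for the calls: active = fluorescence rise, raw or as B-score row- and column-corrected plate score, outside the 99.7% band of its plate's samples, either direction; inactive = the rest.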
Each compound was assayed on Muscarinic acetylcholine receptor M1 (assay: M1 muscarinic receptor agonists, primary screen, CHO-M1 cells, Fluo-4 calcium, agonist mode (AID 626)). Settings: Fluo-4 calcium fluorescence, at 10 µM, hits give high values.

| Structure (SMILES) | B-score |
| --- | --- |
| COc1ccc(NC(=O)C2CCCN(S(=O)(=O)c3cccc4cccnc34)C2)cc1OC (configuration not stated) | 4.34 (active) |
| CCOc1ccc2nc(N3CCCN(C(=O)Nc4ccccc4C)CC3)c(C#N)cc2c1 | 49.3 (active) |
| COc1ccc(CCNC(=O)c2ccco2)cc1 | 78.9 (active) |
| N#CC1=C(N)Oc2c(sc3ccccc23)C1c1ccco1 (configuration not stated) | 52 (active) |
| Cc1nc2sc(C(c3ccco3)N3CCC4(CC3)OCCO4)c(O)n2n1 (configuration not stated) | -0.0511 |
| CCOc1cccc(-n2nnnc2-c2ccc(OC)cc2)c1 | -0.152 |
| Nc1nnc(SCCN2C(=O)c3ccccc3S2(=O)=O)s1 | 1.12 |
| COc1ccc(CN(C(=O)c2cccs2)c2nccs2)cc1OC | -0.233 |
| CC(C)(C)c1ccc(NC(=O)NCc2ccco2)cc1 | 0.39 |
| O=C(CSc1nc2ccccc2o1)N1CCN(c2ccccc2)CC1 | -0.706 |
| CCCCn1c(SCC(=O)NCCc2ccc(OC)c(OC)c2)nc2c1c(=O)n(C)c(=O)n2C | 0.299 |
| COCCn1c(CN2CCC(Cc3ccccc3)CC2)nc2c1c(=O)n(C)c(=O)n2C | 3.45 (active) |
| COc1ccc(C2C(C(=O)N3CCN(c4ccc(OC)cc4)CC3)c3ccccc3C(=O)N2C)cc1 (configuration not stated) | 4.34 (active) |
| Cc1noc(C)c1CSc1nc2cc(S(=O)(=O)N3CCOCC3)ccc2o1 | -0.0272 |
| Cc1oc(CC(C)C)c(CN2CCCC2)c1C(=O)O | 0.845 |
| Cc1cc(C(F)(F)F)c(C#N)c(SCC(=O)NC2CC2)n1 | 0.0289 |
| O=C(CN1CCOCC1)Nc1ccc(NC(=O)CN2CCOCC2)c(Cl)c1 | -0.0117 |
| COc1ccc(CCn2c(-c3ccco3)nc3nc4ccccc4nc32)cc1OC | 5.87 (active) |
| Cc1ccccc1CN1CCN(C(=O)c2cccc(F)c2)CC1 | -0.152 |
| O=C(C1CCC1)N1CCc2cc(S(=O)(=O)NCc3cccnc3)ccc21 | -2.04 |
| CCN1C(=O)CS/C1=N\c1nccs1 | 0.514 |
| O=C(Nc1ccccc1-c1nnn(CC(=O)N2CCN(c3ccccc3)CC2)n1)c1cccs1 | -0.15 |
| CCOC(=O)Nc1ccc2c(c1)N(C(=O)CN1CCN3CCCC3C1)c1ccccc1CC2 (configuration not stated) | 0.0902 |
| COc1ccc(S(=O)(=O)N2CCCCC2)cc1Br | -0.037 |
| Cc1cc2cc(CN(Cc3cccs3)Cc3nnnn3CC3CCCO3)c(=O)[nH]c2cc1C (configuration not stated) | 6.85 (active) |

| Structure (SMILES) | B-score |
| --- | --- |
| CC(NC(=O)CSc1nc2c(cc1C#N)CN(C)CC2)c1ccccc1 (configuration not stated) | 6.81 (active) |
| COc1ccc(NS(=O)(=O)c2ccc(NC(C)=O)cc2)cc1OC | 0.127 |
| CC1CCCC(C)N1C(=O)CN1CCN(c2nc(-c3ccc(F)cc3)cs2)CC1 (configuration not stated) | 2.64 (active) |
| CCOC(=O)CNC(=O)CN1C(=O)CCSc2ccccc21 | -0.158 |
| CC1(C)CC(=O)C(C=NCCC2=CCCCC2)=C(O)C1 | 0.836 |
| O=C(c1cn(-c2ccccc2)nc1-c1cccnc1)N1CCCCC1 | 0.178 |
| COc1cccc(OCCOc2cccc(/C=N/n3cnnc3)c2)c1 | 0.112 |
| CCC1=C(C(=O)OC)C(c2cc(OC)ccc2OC)C(C#N)=C(N)O1 (configuration not stated) | -0.762 |
| Cc1onc(-c2ccccc2Cl)c1C(=O)NCCn1ccc2ccccc21 | -0.0968 |
| O=C1c2ccccc2-c2ncnc3c(N4CCOCC4)cc(N4CCOCC4)c1c23 | 2.4 (active) |
| O=S(=O)(NCC1CCCO1)c1ccc2ccccc2c1 (configuration not stated) | 0.554 |
| CCC(=O)Nc1ccc(C(=O)Nc2ccc3c(c2)C(=O)N(CC2CCCO2)C3=O)cc1 (configuration not stated) | 0.81 |
| O=C(CN1CCN(c2nc(-c3ccccc3)cs2)CC1)NCc1ccc2c(c1)OCO2 | -0.269 |
| O=C(CC1Nc2ccccc2NC1=O)Nc1ccccc1 (configuration not stated) | 3.46 (active) |
| CC(=O)N1CCN(C(=O)c2cccc(S(=O)(=O)Nc3ccc(C)cc3)c2)CC1 | 0.272 |
| O=C(c1ccccc1)N1CCN(C(=O)N2CCCCC2)CC1 | -0.157 |
| CCOC(=O)CSc1nc2c(c(=O)n(C)c(=O)n2C)n1Cc1ccccc1F | -0.066 |
| Cc1nc(CNS(=O)(=O)c2cccnc2)cs1 | 0.163 |
| Cc1cc(NC(=O)CCC2COc3ccccc3O2)no1 (configuration not stated) | -0.76 |
| CC12C(=O)N(n3cnnc3)C(=O)C1C1C=CC2C1 (configuration not stated) | 0.0714 |
| CCOC(=O)C1CCCN(Cc2nc(N)nc(Nc3ccc(C)cc3)n2)C1 (configuration not stated) | 35.2 (active) |
| Cc1cc(C)nc(SCc2nnc(SCC(=O)Nc3ncc(C)s3)n2Cc2ccco2)n1 | 0.0432 |
| CCOC(=O)C1CCCN(C(=O)c2cncc(Br)c2)C1 (configuration not stated) | -0.115 |
| Cc1ccc(NC2=NC(c3ccccc3)n3c(nc(C)cc3=O)N2)cc1 (configuration not stated) | -0.0683 |
| O=C(COc1ccc(Cl)cc1)Nc1ccccc1CO | 1.32 |

| Structure (SMILES) | B-score |
| --- | --- |
| COc1ccc2[nH]c(=O)c(CN(Cc3nnnn3CCc3ccccc3)CC3CCCO3)cc2c1 (configuration not stated) | 0.197 |
| CCOC(=O)c1ccc(NC(=O)Cn2nnc(-c3ccc(C)cc3)n2)cc1 | -0.837 |
| O=C(c1ccco1)N(Cc1nc2ccccc2c(=O)[nH]1)C1CCCC1 | 1.19 |
| CCCCn1c(SCC(=O)NCC2CCCO2)nc2ccc(N3CCOCC3)cc2c1=O (configuration not stated) | 0.658 |
| CC(C)OCCCNc1ncnc2c1[nH]c1ccc(F)cc12 | 16.6 (active) |
| CC1CCCC(C)N1CCCNC(=O)c1cc2c(=O)n(C)c3ccccc3c2n1C (configuration not stated) | 0.176 |
| FC(F)(F)COc1nc(N2CCCCC2)nc(N2CCNCC2)n1 | 6.73 (active) |
| CC(C)C[C@H](NC(=O)Nc1cccc(C(F)(F)F)c1)C(=O)O | 0.0481 |
| CCOC(=O)C1CCN(C(=O)C2CCN(S(=O)(=O)c3c(C)noc3C)CC2)CC1 | -0.00598 |
| CCCOc1ccccc1C1CC(=O)Nc2cc3c(cc21)OCO3 (configuration not stated) | 4.33 (active) |
| CC(=O)N1CCN(C(=O)Nc2cccc(C(F)(F)F)c2)CC1 | 1.54 |
| CN1C(=O)c2ccc(NC(=O)C3CCCCC3)cc2C1=O | -1.25 |
| N#C/C=C\Oc1ccc(Cl)cc1N | 0.000464 |
| Cc1cc(C)n(C(=O)c2ccc(C)c(S(=O)(=O)N3CCOCC3)c2)n1 | -0.672 |
| COC(=O)c1cn(-c2ccccc2)nc1-c1cccnc1 | -1.56 |
| COc1ccccc1NC(=O)CSc1nnc(Cn2nnc(-c3ccccc3)n2)n1-c1ccccc1 | 2.12 (active) |
| COc1ccc(-c2nnco2)cc1OC | 0.77 |
| O=C(Nc1cccc(-c2nnc(-c3ccccc3)o2)c1)C1CCCO1 (configuration not stated) | 8.44 (active) |
| COc1cccc2c(C)c(C(=O)O)[nH]c12 | -2.07 (active) |
| C=CCn1c2ccccc2c2nnc(SC(CC)C(=O)Nc3nc(C)c(C(=O)OCC)s3)nc21 (configuration not stated) | 1.41 |
| O=C(CSc1nnc(Cn2cnc3ccccc32)o1)c1ccccc1 | 2.49 (active) |
| CCOc1ccc(NC(=O)CC2NCCNC2=O)cc1 (configuration not stated) | 0.571 |
| CCOC(=O)c1sc(NC(=O)CSc2ncccn2)c(C#N)c1C | 0.288 |
| O=c1c2ccccc2nc(CSc2nnnn2-c2ccccc2)n1-c1ccccc1 | -1.38 |
| CCOc1cc(-c2nc3cc(C)ccn3c2NCC2CCCO2)ccc1O (configuration not stated) | 5.56 (active) |

| Structure (SMILES) | B-score |
| --- | --- |
| CCn1c(SCCC(C)C)nnc1-c1c[nH]c2ccccc12 | 0.584 |
| CC(C)n1c(SCC(=O)Nc2ccccc2N2CCCCC2)nc2c1c(=O)n(C)c(=O)n2C | 0.367 |
| Clc1cccc(-c2nc3nc4ccccc4nc3n2Cc2ccco2)c1 | 2.1 |
| Cc1ccc(S(=O)(=O)NCc2csc(C)n2)c(C)c1 | -0.841 |
| Cc1noc(C)c1C(=O)OCC(=O)/C=C1\N(C)c2ccccc2C1(C)C | -1.21 |
| COc1ccccc1-n1nnnc1S(=O)(=O)Cc1ccc(Cl)cc1 | 0.986 |
| Cc1cc(=O)n2nc(N3CCCC(C(=O)NCCC4=CCCCC4)C3)sc2n1 (configuration not stated) | -0.152 |
| O=C(c1cc(-c2cccs2)on1)N1CCCCC1 | 1.09 |
| O=C(OCCO)c1cc(Cl)c(C(=O)OCCO)cc1Cl | 0.283 |
| CCOC(=O)c1c(NC(=O)CSc2nnc(CN3CCOCC3)n2C)sc2c1CCCC2 | 0.743 |
| O=C(Nc1ccccc1N1CCN(c2ccccc2)CC1)c1cccc(F)c1 | -0.048 |
| COc1ccc(C(c2nnnn2C2CCCCC2)N2CCN(c3ccccc3F)CC2)cc1 (configuration not stated) | -0.721 |
| COc1ccc(-c2csc(N3CCN(Cc4ccc5c(c4)OCO5)CC3)n2)cc1 | -0.173 |
| CCCOC(=O)c1cc2ccccc2oc1=O | -0.13 |
| CCCC(=O)Nc1ccccc1N1CCN(C(=O)c2ccccc2)CC1 | 0.545 |
| COC(=O)c1cc(C(=O)CSc2nc(C)cc(C)n2)ccc1O | -0.00415 |
| Cc1ccnc(NC(=O)c2ccc(NC(=O)c3ccco3)cc2)c1 | 1.71 |
| CC(C)(C)Nc1c(N)c(=O)oc2ccccc12 | 0.371 |
| CC(C)(C)NC(=O)c1cc(NC(=O)c2ccco2)cc(NC(=O)c2ccco2)c1 | 4.57 |
| COCCn1c(CN(Cc2ccccc2)Cc2ccccc2)nc2c1c(=O)n(C)c(=O)n2C | 0.66 |
| CCCc1cc(=O)[nH]c(SCC(=O)OCc2ccccc2)n1 | -0.24 |
| COc1ccc(C(=O)OCC(=O)c2ccc(C)c(S(=O)(=O)N3CCOCC3)c2)cc1OC | 11.4 (active) |

— PubChem BioAssay AID626 (Vanderbilt High Throughput Screening Facility, 2007)
